Shown are actives, neighbours in structure and some others; about 7.1% of the full set was active somewhere.
MCF10A rerep = A quantitative high throughput screen for small molecules that induce DNA re-replication in MCF 10a normal breast cells; Potency, µM (series often up to 46.1 µM), usual class: activators; MCF 10A DNA re-replication, Hoechst nuclear intensity, 48 h; AID 624296, 2012; 2.9% of 350,000 active; also: nearly all actives have a fitted effect of over 50% in size
ATXN2 expr inh = Primary qHTS for Inhibitors of ATXN expression; 0.72% of 360,000 active; Potency, µM (highest dose often 57 µM), most hits filed as inhibitors; HEK-293 ATXN2-luciferase reporter, luminescence, 24 h; also: nearly all actives have a fitted effect of over 55% in size
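qHTS (up to 57 uM final) was run with 24 h compound exposure of reporter cells at 37 °C. Each well was multiplexed: SteadyGlo luminescence measured ATXN2-luciferase expression after a fluorogenic Gly-Phe-AFC viability readout (25 uM final).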
IL-1B inflam inh = qHTS for Inhibitors of Inflammasome Signaling: IL-1-beta AlphaLISA Primary Screen; THP-1 LPS/ATP IL-1B secretion, AlphaLISA, 16 h; active compounds read low; activity change, % at 57.5 µM; 4.7% of 360,000 active; AID 743279, 2014; in the data active = activity change below about -50%; inconclusive = mostly about -30% to -49%
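Secreted IL-1B measured by AlphaLISA bead assay after 16 h compound exposure of THP-1 cells; compounds (final up to 57.5 uM) added 1 h before LPS (250 ng/mL) and ATP (1.25 mM) stimulation; lower signal means less secretion.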
SW480 rereplic = A quantitative high throughput screen for small molecules that induce DNA re-replication in SW480 colon adenocarcinoma cells; SW480 DNA re-replication, Hoechst DNA content imaging, 48 h; Potency, µM (doses to about 46.1 µM), most hits filed as activators; 1.8% of 340,000 active; AID 624297, 2012; also: nearly all actives have a fitted effect of over 55% in size
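Image-based read-out: total Hoechst fluorescence of nuclei (405 nm excitation, 500-530 nm emission), with hits raising the fraction of high-intensity nuclei. SW480 colon cells incubated 48 hr with compounds at 37 C.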
ATXN viability = Viability Counterscreen for Primary qHTS for Inhibitors of ATXN expression. S2 cells (HEK-293 line with an ATXN2-luciferase reporter) viability, CellTiter-Fluor protease fluorescence, 24 h. Potency, µM (doses to about 56.7 µM), usual class: cytotoxic. 0.49% of 400,000 active. AID 651635, 2014; also: nearly all actives have a fitted effect of over 40% in size
PINK1 expr mod = A Quantitative High throughput Screen to Identify Chemical Modulators of PINK1 Expression. PINK1 immunofluorescence, high-content cytometry, 24 h. Potency, µM (series often up to 76.6 µM), hits mostly activators. 0.2% of 410,000 active; active = well fitted activation curve with a large enough effect; inconclusive = small, poorly fitted or top-dose-only effect; cell line not stated here; also: nearly all actives have a fitted effect of over 65% in size
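Stable cell line treated 24 h with compounds at 5 concentrations (CCCP controls), then fixed and immunostained for PINK1 plus nuclear and cell stains; PINK1 immunofluorescence quantified by laser-scanning microplate cytometry.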
Numbers stand for hits; – = inactive; ? = inconclusive; · = no result given; ! = not confirmed by another sample; [ ] = remark or other dose. Unless noted, calls follow the shape of the dose curve; as a rule, active = well fitted curve in the direction sought with a large enough effect; inconclusive = small, poorly fitted or top-dose-only effect, or another doubt; inactive = no such curve, though single readings can be large; an effect the other way counts as inactive or inconclusive.

SMILES	MCF10A rerep	ATXN2 expr inh	IL-1B inflam inh	SW480 rereplic	ATXN viability	PINK1 expr mod
COc1ccc(CN(C)CC(O)COC(c2ccccc2)c2ccccc2)c(OC)c1OC (centres undefined)	?	–	·	?	–	–
Cc1cc(-c2ccc(C)c(S(=O)(=O)Nc3ccccc3C(F)(F)F)c2)on1	·	·	·	·	·	–
CCN1CCN(S(=O)(=O)c2ccc(Cl)c(C(=O)Nc3ccccc3N3CCCCC3)c2)CC1	?	–	-73.2	?	–	–
Cc1cn2c(=O)cc(COC(=O)COc3ccc(C)c(C)c3)nc2s1	·	–	·	·	–	–
Cc1ccc2oc(Nc3nc(-c4ccccc4)cc(=O)[nH]3)nc2c1	20.6µM	–[11.3 µM]	·	?	?	–
COc1ccc(-c2cc(NCCc3ccncc3)n3ncnc3n2)cc1	–	–	-66	–[9.22 µM]	–	–
CCN(CC)C(=O)[C@H]1CC(CC(=O)NCC23CC4CC(CC(C4)C2)C3)C(=O)N2CCc3c([nH]c4ccc(OC)cc34)[C@]12C (some centres undefined)	?	–	-55	–	?	?
CCOc1ccc(NC(=O)CN(C)C(=O)c2cc([N+](=O)[O-])ccc2Sc2ccccc2)cc1OCC	–	–	–	–	–	–
Cc1c(O)ccc2c1OC(C)(C)CC2	·	·	·	·	·	–
Cc1ccc(NC(=O)CSc2ccc(-c3ccccn3)nn2)cc1	–	?	–	–	–	–
COc1ccc(CNC(=O)c2cc3c(=O)oc4ccc(C)cc4c3s2)c(OC)c1	·	–	·	·	–	–
CC(=O)N1N=C2c3ccccc3CCC2C1c1ccc(F)cc1 (centres undefined)	?	–	·	–	·	–
CCCCCc1c(-c2ccc(F)cc2F)ncn1CCc1ccccc1OC	·	?	-100	·	?	–
CC1CCc2[nH]c3ccc(C(=O)NCC4CCCO4)cc3c2C1 (centres undefined)	–	–	-51	?	–	–
O=C(N/N=C/c1ccccn1)c1ccc(Br)cc1	?	?	-105.3	?	?	–
Cc1ccc(CSc2nc3ccc(NC(=O)COc4ccccc4F)cc3s2)cc1	·	–	·	·	–	–
Cn1cc(S(=O)(=O)N2CCCC2)cc1C(=O)Nc1ccc(F)cc1F	·	·	·	·	·	–
Nc1nc(Nc2ccccc2)nc(NCc2ccccc2)c1[N+](=O)[O-]	–	–	-68.6	–	?	–
O=C(c1cc2cc3ccc(Cl)cc3nc2o1)N1CCN(c2cccc(Cl)c2)CC1	·	–	·	·	–	–
COC(=O)c1ccc(OCCCCN(C)Cc2ccccc2)cc1	18.4µM	–	–	–	–	–
COc1ccc(-c2ccc3c(c2)S(=O)(=O)c2cccc(C(=O)NCCOc4ccccc4)c2C3=O)cc1OC	?	?	–	–	?	35µM
CCN(CC)CCCN(C(=O)c1cccs1)c1nc(-c2ccc(OC)cc2)cs1	?	–	?	18µM	?	–
Cc1cccc2cc(CN(CC3CCCO3)C(=O)c3cccc(F)c3)c(N(C)C)nc12 (centres undefined)	·	·	·	·	–	–
CC1CCCN(c2ccc(C(=O)NCc3ccco3)cc2[N+](=O)[O-])C1 (centres undefined)	?	–	-61	–	?	–
CCc1cccc(-n2nnc(-c3nc(-c4ccc5c(c4)OCO5)no3)c2C)c1	·	·	·	·	·	–
SMILES	MCF10A rerep	ATXN2 expr inh	IL-1B inflam inh	SW480 rereplic	ATXN viability	PINK1 expr mod
CC(C)C(=O)Nc1cccc(COc2cccc(CN(Cc3ccccc3)C(=O)OC(C)(C)C)c2)c1	1.84µM	–	–	–	–	–
COc1ccc2ccccc2c1CN1CCc2nnc(C(NS(C)(=O)=O)C(C)C)n2CC1 (centres undefined)	·	·	·	·	–	–
CN(C)c1nc(NCc2ccccc2)nc(SCC(=O)Nc2ccccc2Cl)n1	?	–	–	–	–	–
CC(=O)c1sc(NC(=O)c2ccccc2)nc1-c1ccccc1	0.65µM	–	–	–	–	–
c1csc(-c2nc3ccccn3c2NC2CCCCC2)c1	?	–	-85.8	–	–	–
Cc1c(C)n(CCCN(C)C)c2ncnc(NC3CCCCC3)c12	?	–	-52.8	?	?	–
COc1ccccc1NC(=O)Cn1nc(-c2ccc3c(c2)OCCO3)ccc1=O	0.92µM	–	–	–	–	–
Cc1ccc(S(=O)(=O)N2CCOCC2)cc1C(=O)NCCN1C(=O)S/C(=C\c2ccccc2Cl)C1=O	–	–	?	–	–	–
COc1cc(C)c(CNC2CCCCC2)cc1C	–	–	–	?	–	–
Cc1nc2ccc(NC(=O)c3cccs3)cc2c(=O)n1Cc1ccc(Cl)cc1	–	14.1µM	-92.3	–	?	–
Clc1ccccc1N1CCN(Cc2c[nH]c3ccccc23)CC1	?	–	-80.6	–[9.22 µM]	–	–
Cc1c2cnn(CC(=O)NCCCN3CC(C)CC(C)C3)c(=O)c2c(C)n1Cc1ccccc1Cl (centres undefined)	–	–	-58	–	–	–
Cc1ccc(NC(=O)Cc2nc(COC(=O)Cc3cccc(C(F)(F)F)c3)cs2)cc1	–	–	–	–	–	–
COc1ccc(-c2cc(-c3ccco3)[nH]c(=O)c2C#N)cc1OC	?	·	–	–	–	–
CC(=O)Nc1nc(C)c(-c2csc(Nc3cccc([N+](=O)[O-])c3)n2)s1	?	?	-51	–	–	–
CCOc1ccc(S(=O)(=O)N(CC(=O)O)c2ccc(C)cc2)cc1	–	–	–	–	–	–
O=P(c1ccccc1)(c1ccccc1)c1nc(-c2ccc(Cl)cc2)oc1N1CCOCC1	–	–	-65	?	?	–
COc1ccc(CC(=O)N2CCN=C2SCc2ccc([N+](=O)[O-])cc2)cc1	–	–[11.3 µM]	·	–	?	–
O=C(Cc1csc(NC(=O)c2ccccc2)n1)NO	–	–	-58	–	?	–
Cc1c(Cl)cccc1NC(=O)c1oc2ccc(S(=O)(=O)N3CCCCCC3)cc2c1C	·	–	·	·	–	–
Cc1nc(N2CCN(C(=O)c3ccco3)CC2)c2oc3ccccc3c2n1	?	?	?	8.2µM	–	–
CC[n+]1c(/C=C/C=C/N(C(C)=O)c2ccccc2)sc2cc(OC)ccc21	–	20µM	-117.4	?	31.6µM	?
CCN(C(=O)COC(=O)c1c2c(nc3ccccc13)/C(=C/c1ccccc1)CC(C)C2)C1CCS(=O)(=O)C1 (centres undefined)	?	–	–	7.31µM	?	–
Cc1c(C(=O)Nc2ccc(F)cc2)oc2ccc(S(=O)(=O)N3CCCCCC3)cc12	·	–	·	·	–	–

Screening data as filed in PubChem BioAssay.
